PubChem BioAssay
Activity calls are given as the source filed them.

Biological target: NADPH oxidase 2 (Homo sapiens) (UniProt P04839)
Test: compounds shifting NOX2 Amplex Red fluorescence – cell-based, HEK293-NOX2, PMA-stimulated, NOX inhibitor project, primary screen (AID 1159); also: test concentration not given here
Settings: 45 min, higher = more signal, called active from +8 up or from −8 down

NADPH oxidase 2 (Homo sapiens), sequence (P04839 whole entry, looked up): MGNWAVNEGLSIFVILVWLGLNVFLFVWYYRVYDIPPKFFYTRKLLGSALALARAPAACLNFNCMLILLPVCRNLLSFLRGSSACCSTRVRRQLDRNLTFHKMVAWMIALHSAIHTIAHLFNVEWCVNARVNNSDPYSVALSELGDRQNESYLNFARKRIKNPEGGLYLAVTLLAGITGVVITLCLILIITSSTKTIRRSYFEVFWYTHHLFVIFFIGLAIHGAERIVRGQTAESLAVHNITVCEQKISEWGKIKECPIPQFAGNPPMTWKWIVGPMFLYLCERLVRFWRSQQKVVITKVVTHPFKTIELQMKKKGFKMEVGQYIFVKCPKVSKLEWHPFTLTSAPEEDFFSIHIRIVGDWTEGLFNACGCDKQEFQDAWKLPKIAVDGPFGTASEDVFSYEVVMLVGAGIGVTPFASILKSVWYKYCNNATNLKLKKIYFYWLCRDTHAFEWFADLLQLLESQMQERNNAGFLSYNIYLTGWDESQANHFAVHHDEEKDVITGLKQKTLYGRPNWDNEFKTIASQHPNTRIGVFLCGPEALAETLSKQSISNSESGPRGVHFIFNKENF

z-score, inactive:
CC(c1ccccc1)C(O)C1C=CC2C(=O)N(C)C(=O)C2N1Nc1ccccc1 (stereo not given) -1.51, Cc1ccc(N2C(=O)c3ccccc3[C@@H](C(=O)NCCCN(C)C)[C@@H]2c2ccc(CO)cc2)nc1 0.911, CCCCC(CC)C(O)C1C=CC2C(=O)N(C)C(=O)C2N1Nc1ccccc1 (stereo not given) -1.45, C=CCNC(=O)[C@@H]1[C@H]2C(=O)O[C@H](c3ccccc3)[C@H](c3ccccc3)N2[C@H](c2ccc(O)cc2)[C@@]12C(=O)N(C(=O)OCCOC)c1ccc(C#CC3=CCCCC3)cc12 1.61, NCCCCCCNC(=O)[C@@H]1C[C@@H]2C(=O)N[C@@H](CCCCN)C(=O)N2[C@@H]1c1ccc(O)cc1 -1.77, Cc1ccc(C(C)CC(O)C2C=CC3C(=O)N(c4ccccc4)C(=O)C3N2Nc2ccccc2)o1 (stereo not given) -3.07, COCCOC(=O)N1C(=O)[C@@]2(c3cc(C#CC4(O)CCCCCC4)ccc31)[C@H](C(=O)N1CCc3cc(OC)c(OC)cc3C1)[C@H]1C(=O)O[C@H](c3ccccc3)[C@H](c3ccccc3)N1[C@@H]2c1ccc(OCCO)cc1 1.6, COC(=O)[C@@]1(Cc2ccc(OC)cc2)[C@H]2c3cc(C(=O)N(C)C)n(Cc4ccc(OC(F)(F)F)cc4)c3C[C@H]2CN1C(=O)c1ccccc1 0.262, CCCCCN1CC=CC23O[C@@H]4C=CCCOC(=O)C4[C@H]2C(=O)N(CCCCCCO)[C@@H]3C1=O (stereo not given in full) 1.27, COCCOC(=O)N1C(=O)[C@@]2(c3cc(C#CC4=CCCCC4)ccc31)[C@H](c1ccccc1OCCO)N1[C@H](c3ccccc3)[C@H](c3ccccc3)OC(=O)[C@H]1[C@@H]2C(=O)N1CCN(c2ncccn2)CC1 0.976, NC(=O)[C@@]1(Cc2ccccc2)COC(c2ccc(OCCCO)cc2)=N1 -0.519, N#Cc1ccc(NN2C(C(O)c3ccc(Br)cc3)C=CC3C(=O)N(c4ccccc4)C(=O)C32)cc1 (stereo not given) -2.6, CCOC(=O)C[C@H]1[C@H](OC(=O)c2ccccc2-c2ccccc2)[C@@H](NC(=O)c2ccc3ccccc3c2)c2cc(OCCCO)ccc2N1C(=O)c1ccccc1 0.595, O=C1NC(=O)C2C1C=CC(C(O)c1ccco1)N2Nc1ccc(Cl)cc1Cl (stereo not given) -0.767, C=CCOC(=O)[C@@]1(Cc2ccccc2)C[C@H]2CO[C@H](c3ccc(OC)cc3)N2C1=O 0.826, COCCCNC(=O)[C@@H]1c2ccccc2C(=O)N(C(C)C)[C@H]1c1ccc(CO)cc1 0.161, COC(=O)C1=CC(CCCO)=CC(c2cccs2)N(Cc2cccc(OC(F)(F)F)c2)C=C1C(=O)OC (stereo not given) -0.244, [N-]=[N+]=Nc1ccccc1C[C@]1(C(=O)NCC(O)CO)COC(c2ccc(OCCCO)cc2)=N1 (stereo not given in full) 1.52, COc1cccc(C)c1NC(=O)O[C@H]1[C@H](OC(=O)Nc2ccc3c(c2)OCO3)[C@@H](OC(=O)Nc2ccc3c(c2)OCO3)[C@@H](OC)O[C@@H]1CO -1.21, CCCCCCCCCCC(O)C1C=CC2C(=O)N(c3ccccc3)C(=O)C2N1Nc1ccc(C#N)cc1 (stereo not given) -1.32, Cc1ccc(F)cc1S(=O)(=O)N[C@@H]1CCN(Cc2ccc(Br)cc2)C1 -0.955, C=CC[C@]1(C(=O)N2CCCCC2)N=C(c2ccc(OCCCO)cc2)O[C@H]1c1ccccc1CN=[N+]=[N-] -3.31, COCC(=C=CC[C@H](O)c1ccc(CO)o1)CCO 0.249, O=C(c1ccccc1)N1C(=O)[C@]2(Cc3ccccc31)N=C(c1ccc(OCCCO)cc1)O[C@@H]2c1ccccc1 0.491, C[N+](C)(C)CCCCCCNC(=O)[C@@H]1C[C@@H]2C(=O)N3CCC[C@H]3C(=O)N2[C@@H]1c1ccc(O)cc1 -0.425, C=CCC(OC(C)=O)[C@@H]1[C@@H](N(Cc2ccc(-c3ccccc3)cc2)C(=O)c2ccc(-c3ccccc3)cc2)c2cc(OCCCO)ccc2N1C(=O)c1ccc2ccccc2c1 (stereo not given in full) 0.707, CCOC(=O)C1=C[C@@H](C(C)(C)C)N(S(=O)(=O)c2ccc(C)cc2)[C@H]1c1cccc2ccccc12 -0.527, O=C1CS(=O)(=O)C(c2cccc([N+](=O)[O-])c2)N1c1ccccc1 (stereo not given) 0.227, COC(=O)[C@@]1(Cc2ccc(F)cc2)[C@H]2c3cc(C(=O)N4CCCC4)n(CCc4c[nH]c5ccccc45)c3C[C@H]2CN1C(=O)c1ccccc1 0.515, COc1ccc(CCNC(=O)[C@@]2(c3ccc([N+](=O)[O-])cc3)CC(=O)N(C3CCCCC3)[C@@H]2c2ccc(CO)cc2)cc1 -1.05, O=C(O)[C@@H]1[C@@H]2C(=O)N(c3ccccc3)C(=O)[C@@H]2C[C@@H]1Sc1ccccc1 0.312, C=CC[C@@H](OC(=O)Nc1ccc(SC)cc1)c1ccc(O)c(F)c1 -5.77, COCCOC(=O)N1C(=O)[C@@]2(c3cc(C#CC4=CCCCC4)ccc31)[C@H](C(=O)Nc1nc3ccccc3s1)[C@H]1C(=O)O[C@H](c3ccccc3)[C@H](c3ccccc3)N1[C@@H]2c1ccc(O)cc1 0.843, CC(C)C[C@@H]1NC(=O)[C@@H]2C[C@H](C(=O)NCCCCCCN)[C@H](c3cccc(OCCO)c3)N2C1=O 2.24, COCCOC(=O)N1C(=O)[C@@]2(c3cc(C#CCNC(N)=O)ccc31)[C@H](C(N)=O)[C@H]1C(=O)O[C@H](c3ccccc3)[C@H](c3ccccc3)N1[C@@H]2c1ccccc1OCCO 1.9
